# The antibiotic and cytotoxicity screens of Wong et al. (2023)
# About 3,300 (8.5%) of roughly 39,000 compounds were called active. The list comes from a sample in which actives are over-represented; it also holds similar structures and randomly drawn compounds.
# System: HepG2
# Assay: cytotoxicity call (relative viability < 0.9)
# Details: 10 µM
row,Compound,cytotoxicity call
1,C[C@H]1CN([C@@H](C)CO)C(=O)c2cc(C#Cc3ccccc3)cnc2O[C@H]1CN(C)S(=O)(=O)c1ccccc1F,inactive
2,CNC(=O)c1cnc2n1CCN(Cc1nccn1C)C2,inactive
3,Cc1ccc(S(=O)(=O)N(C)C[C@H]2Oc3c(NC(=O)Nc4ccc(C(F)(F)F)cc4)cccc3C(=O)N([C@@H](C)CO)C[C@H]2C)cc1,active
4,C[C@H]1CN([C@@H](C)CO)C(=O)c2cc(NC(=O)CCCN(C)C)ccc2O[C@H]1CN(C)Cc1ccccc1,inactive
5,C[C@H]1CN([C@@H](C)CO)C(=O)c2cc(NC(=O)Nc3ccc(F)cc3)ccc2O[C@H]1CN(C)Cc1ccc(C(F)(F)F)cc1,inactive
6,CC(CN(C)C)CN1c2ccccc2CCc2ccccc21.O=C(O)C=CC(=O)O (stereo not drawn),active
7,COc1ccc(S(=O)(=O)Nc2ccc3c(c2)CC(=O)N([C@@H](C)CO)C[C@@H](C)[C@@H](CN(C)Cc2ccc(C(=O)O)cc2)O3)cc1,inactive
8,O=C(O)CN(CCN(CC(=O)O)CC(=O)O)CC(=O)O.[Na+].[Na+],inactive
9,C[C@@H]1CN([C@@H](C)CO)C(=O)Cc2cc(NC(=O)C3CCCCC3)ccc2O[C@H]1CN(C)Cc1ccc(Oc2ccccc2)cc1,inactive
10,C[C@H]1CN([C@@H](C)CO)C(=O)c2cc(C#CCN(C)C)cnc2O[C@H]1CN(C)S(=O)(=O)c1cn(C)cn1,inactive
11,CCS(=O)(=O)Nc1ccc2c(c1)C(=O)N(C)C[C@H](OC)[C@H](C)CN(CCC(F)(F)F)[C@@H](C)CO2,inactive
12,Cc1cc(-c2ccc3ccccc3n2)nc2ccc3ccccc3c12,inactive
13,COc1ccc(S(=O)(=O)N(C)C[C@@H]2OCCCC[C@H](C)Oc3ccc(NC(=O)NC4CCCCC4)cc3C(=O)N([C@@H](C)CO)C[C@H]2C)cc1,inactive
14,C[C@H]1CN([C@@H](C)CO)C(=O)Cc2cc(NC(=O)C3CCCCC3)ccc2O[C@@H]1CN(C)Cc1ccc(-c2ccccc2)cc1,inactive
15,C[C@H]1CN([C@@H](C)CO)C(=O)c2cc(NC(=O)CCC(F)(F)F)ccc2O[C@H]1CN(C)Cc1ccc(Oc2ccccc2)cc1,active
16,C[C@@H]1CCCCO[C@H](CN(C)C(=O)Nc2ccc3c(c2)OCO3)[C@@H](C)CN([C@@H](C)CO)C(=O)c2cc(NS(=O)(=O)c3ccccc3)ccc2O1,inactive
17,C[C@H]1CCCCO[C@H](CN(C)C(=O)Nc2ccc(C(F)(F)F)cc2)[C@@H](C)CN([C@@H](C)CO)C(=O)c2cc(NC(=O)Nc3ccccc3)ccc2O1,inactive
18,Cc1cccc(Nc2ccccc2C(=O)O)c1C,inactive
19,C[C@H](CO)N1C[C@H](C)[C@H](CN(C)Cc2ccc(Cl)c(Cl)c2)Oc2ccc(NC(=O)Cc3cn(C)c4ccccc34)cc2CC1=O,active
20,C[C@@H]1CCCCO[C@@H](CN(C)C(=O)Nc2cccc3ccccc23)[C@@H](C)CN([C@H](C)CO)C(=O)c2cc(NC(=O)CCC(F)(F)F)ccc2O1,inactive
21,C[C@@H]1CN([C@H](C)CO)C(=O)c2cccc(NC(=O)c3ccc(-c4nccs4)cc3)c2O[C@H]1CN(C)Cc1ccc(Cl)c(Cl)c1,inactive

row,Compound,cytotoxicity call
1,C[C@@H]1CCCCO[C@@H](CN(C)CC2CCCCC2)[C@H](C)CN([C@H](C)CO)C(=O)c2cc(NC(=O)Nc3ccc(C(F)(F)F)cc3)ccc2O1,active
2,C[C@H](CO)N1C[C@H](C)[C@@H](CN(C)C(=O)Nc2cccc3ccccc23)OCCCC[C@H](C)Oc2ccc(NS(=O)(=O)c3cccs3)cc2C1=O,active
3,C[C@@H]1CN([C@@H](C)CO)C(=O)c2cc(NC(=O)Nc3ccc4c(c3)OCO4)ccc2O[C@@H](C)CCCCO[C@@H]1CN(C)Cc1ccc(C(F)(F)F)cc1,inactive
4,CN(C)CC(=O)N1CC(=O)N2[C@H](CO)[C@H](c3ccc(C#Cc4cccnc4)cc3)[C@@H]2C1,inactive
5,O=C(C[C@@H]1CC[C@@H]2[C@H](COC[C@@H](O)CN2C(=O)Nc2ccc(Cl)c(Cl)c2)O1)NCc1ccncc1,active
6,C[C@@H]1CN([C@@H](C)CO)S(=O)(=O)c2ccc(-c3cccnc3)cc2O[C@@H]1CN(C)C(=O)c1ccc2c(c1)OCO2,inactive
7,N#Cc1ccc(CN)cc1,inactive
8,Fc1ccccc1-c1nc2ccn(Cc3ccc(-c4ccc(C(F)(F)F)cc4C(F)(F)F)nn3)cc-2n1,active
9,C[C@@H]1CCCCO[C@@H](CN(C)S(=O)(=O)c2ccc(Cl)cc2)[C@@H](C)CN([C@@H](C)CO)C(=O)c2cc(NC(=O)Cc3ccccc3)ccc2O1,inactive
10,C[C@H](CO)N1C[C@H](C)[C@H](CN(C)Cc2ccc(C(F)(F)F)cc2)OCCCC[C@H](C)Oc2ccc(NC(=O)c3ccncc3)cc2C1=O,inactive
11,COc1ccc(COCC23Oc4ccccc4[C@H]([C@H]2CO)n2c(c4ccccc4c(-c4ccccc4)c2=O)N3C)cc1,active
12,C[C@H](CO)N1C[C@H](C)[C@H](CN(C)C(=O)Nc2ccc(C(F)(F)F)cc2)Oc2c(NC(=O)Nc3cccc4ccccc34)cccc2C1=O,inactive
13,C[C@@H]1CN([C@@H](C)CO)C(=O)c2cc(NC(=O)Nc3ccc(C(F)(F)F)cc3)ccc2O[C@H]1CN(C)Cc1ccc2c(c1)OCO2,active
14,C[C@@H]1CCCCO[C@@H](CN(C)C(=O)Cc2ccccc2)[C@H](C)CN([C@H](C)CO)C(=O)c2cc(NC(=O)NC3CCCCC3)ccc2O1,active
15,CCN1[C@H](C(=O)NCCc2cn(C)cn2)[C@@H](CO)[C@@H]2Cn3c(ccc(-c4ccncc4)c3=O)[C@@H]21,inactive
16,C[C@@H]1CN([C@H](C)CO)C(=O)c2cc(NC(=O)Nc3ccccc3)ccc2O[C@H]1CN(C)Cc1ccc(Cl)c(Cl)c1,inactive
17,CC(C)CN1C(=O)[C@@]2(c3ccc([N+](=O)[O-])cc3)CC(=O)N(CC3C4CC5CC(C4)CC3C5)[C@@H]2c2ccc(CO)cc21 (stereo partly drawn),inactive
18,C[C@@H]1CN([C@H](C)CO)C(=O)c2cc(NS(C)(=O)=O)ccc2O[C@@H](C)CCCCO[C@H]1CN(C)C(=O)Nc1ccc(C(F)(F)F)cc1,inactive
19,C[C@@H]1CN([C@@H](C)CO)C(=O)c2cc(NC(=O)CCCN(C)C)ccc2O[C@@H](C)CCCCO[C@@H]1CN(C)C,inactive
20,C[C@H]1CCCCO[C@H](CN(C)Cc2ccc(C(F)(F)F)cc2)[C@@H](C)CN([C@@H](C)CO)C(=O)c2cc(NS(=O)(=O)c3ccc(F)cc3)ccc2O1,inactive
21,C[C@@H]1CN([C@H](C)CO)C(=O)Cc2cc(NC(=O)C3CCCCC3)ccc2O[C@@H]1CN(C)Cc1ccc(C(F)(F)F)cc1,active

row,Compound,cytotoxicity call
1,Oc1c(I)cc(I)c2cccnc12,active
2,C[C@@H]1CN([C@H](C)CO)C(=O)c2cc(NC(=O)CCCN(C)C)ccc2O[C@@H](C)CCCCO[C@H]1CN(C)CC1CCCCC1,inactive
3,CCc1nc2ccc(C(=O)N3CCN(C(=O)c4ccco4)CC3)cn2c1N(C)C(=O)COc1ccccc1,inactive
4,C[C@H](CO)N1C[C@H](C)[C@H](CN(C)Cc2ccc(C(=O)O)cc2)Oc2ccc(NC(=O)Nc3cccc4ccccc34)cc2C1=O,inactive
5,C[C@@H]1CCCCO[C@H](CN(C)C(=O)Nc2ccccc2)[C@@H](C)CN([C@H](C)CO)C(=O)c2cc(NC(=O)CCC(F)(F)F)ccc2O1,inactive
6,COCC#Cc1cnc2c(c1)C(=O)N([C@H](C)CO)C[C@H](C)[C@@H](CN(C)C(=O)c1cnccn1)O2,inactive
7,CCO[C@H]1CC(C)(C)NC(=S)N1,inactive
8,CCCNC(=O)Nc1ccc2c(c1)C(=O)N(C)C[C@@H](OC)[C@@H](C)CN(C(=O)C1CCOCC1)[C@@H](C)CO2,inactive
9,C[C@@H]1CN([C@H](C)CO)C(=O)c2cc(NC(=O)CCC(F)(F)F)ccc2O[C@@H](C)CCCCO[C@H]1CN(C)S(=O)(=O)c1cccs1,inactive
10,COc1ccc([C@@H]([C@H](Cc2ccccc2)OC(C)=O)N2C[C@H]3[C@@H]([C@@H](O)c4ccccc4)ON(C)[C@H]3[C@@H]2Cc2ccccc2)cc1,active
11,C[C@H]1CN([C@@H](C)CO)C(=O)c2cccc(NC(=O)C3CC3)c2O[C@@H]1CN(C)C(=O)NC1CCCCC1,inactive
12,COC(=O)c1cnn2c(=O)cc(C)[nH]c12,inactive
13,Nc1cccc(OCc2ccccc2)c1,inactive
14,COc1ccc2c3c([nH]c2c1)[C@H](CO)N(CC1CCCCC1)C[C@]13CCN(CC1)C(=O)Nc1cccc(c1)F,inactive
15,Cc1noc(C)c1NC(=O)Nc1ccc2c(c1)CC(=O)N([C@H](C)CO)C[C@H](C)[C@H](CN(C)S(=O)(=O)c1cn(C)cn1)O2,inactive
16,COc1ccc(S(=O)(=O)Nc2ccc3c(c2)CC(=O)N([C@@H](C)CO)C[C@H](C)[C@H](CN(C)S(=O)(=O)c2ccccc2)O3)cc1,inactive
17,C[C@@H]1CN([C@@H](C)CO)C(=O)c2cccc(NC(=O)c3cnccn3)c2O[C@H]1CN(C)Cc1ccc(C(=O)O)cc1,inactive
18,C[C@@H]1CCCCO[C@H](CN(C)CC2CCCCC2)[C@H](C)CN([C@H](C)CO)C(=O)c2cc(NC(=O)c3ccncc3)ccc2O1,inactive
19,CO[C@@H]1CN(C)C(=O)c2ccc(NS(=O)(=O)CC(F)(F)F)cc2OC[C@@H](C)N(C(=O)c2ccc3c(c2)OCO3)C[C@@H]1C,inactive
20,C[C@@H]1CN([C@H](C)CO)C(=O)c2cc(NS(=O)(=O)c3ccc(F)cc3)ccc2O[C@H]1CN(C)C(=O)Nc1ccc(C(F)(F)F)cc1,inactive
